Assay results reported in PubChem BioAssay (Tox21).
Records with an inconclusive call do not appear. The source made the active and inactive calls. Unless noted, the call rests on the fitted dose curve.

Tests used:
[1] = qHTS assay to identify small molecule agonists of the vitamin D receptor (VDR) signaling pathway - cell viability counter screen (AID 743224; active means well fitted curve in the direction sought with a large enough effect in the repeat runs; an effect the other way counts as inactive or inconclusive; further: series mostly up to about 63 µM; nearly all actives have a fitted effect of over 50% in size)
Procedure, shortened: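 Here cell health was gauged by luminescent ATP detection (CellTiter-Glo, 30 min RT) in VDR-bla cells that had been incubated with test compounds for 16 h at 37C and 5% CO2.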

[2] = qHTS assay to identify small molecule antagonists of the vitamin D receptor (VDR) signaling pathway - cell viability counter screen (AID 743225; active means well fitted curve in the direction sought with a large enough effect in the repeat runs; an effect the other way counts as inactive or inconclusive; further: nearly all actives have a fitted effect of over 50% in size)
Procedure, shortened: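 Luminescent cell viability (CellTiter-Glo) in VDR-bla HEK 293T cells after 16 h compound exposure at 37C in the presence of 3 nM final 1-alpha,25-dihydroxy vitamin D3.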

[3] = qHTS assay to identify small molecule agonists of the NFkB signaling pathway (AID 1159509; active means well fitted curve in the direction sought with a large enough effect in the signal ratio in the repeat runs, not every such curve was filed as active; the % refers to the signal ratio; further: series mostly up to about 61 µM)
Procedure, shortened: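 After overnight attachment, reporter cells received test compounds, DMSO or positive controls and were incubated 5 hr at 37 C. FRET substrate was then added for 1.5 hr at room temperature before dual-emission fluorescence reading.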

[4] = qHTS assay to identify small molecule agonists of the NFkB signaling pathway - cell viability counter screen (AID 1159515); further: series mostly up to about 61 µM; nearly all actives have a fitted effect of over 55% in size
Procedure, shortened: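 5 hr compound treatment of NFkB-bla ME-180 cells (2,000/well, seeded overnight beforehand), followed by reporter substrate for 1.5 hr. CellTiter-Glo added afterward; luminescence after 30 min RT.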

[5] = qHTS assay to identify small molecule agonists of the endoplasmic reticulum stress response signaling pathway (AID 1159516; active means well fitted activation curve with a large enough effect in the signal ratio in the repeat runs, not every such curve was filed as active; the % refers to the signal ratio)
Procedure, shortened: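 Reporter HeLa cells (ESRE-beta-lactamase) underwent 5 hr compound incubation at 37 C and 5% CO2 in quantitative HTS format. Detection followed 2 hr of FRET substrate loading at room temperature.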

[6] = qHTS assay to identify small molecule agonists of the endoplasmic reticulum stress response signaling pathway - cell viability counter screen (AID 1159517);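 further: HeLa cells carrying an ER stress response element beta-lactamase reporter; series mostly up to about 61 µM; nearly all actives have a fitted effect of over 50% in size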
Procedure, shortened: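 Luminescence readout: CellTiter-Glo, 30 min RT, same wells as the ESRE-bla reporter read. HeLa ESRE-bla, 1,500 cells/well, o/n 37 C; cpd 5 hr 37 C/5% CO2.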

[7] = qHTS assay to identify small molecule antagonists of the retinoid-related orphan receptor gamma (ROR-gamma) signaling pathway - cell viability counter screen (AID 1159520; active means well fitted curve in the direction sought with a large enough effect in the repeat runs; an effect the other way counts as inactive or inconclusive; further: nearly all actives have a fitted effect of over 50% in size)
Procedure, shortened: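 Tet-on ROR gamma CHO cells (1,000/well) were plated 4 hr, given compounds in DMSO for 2 hr at 37 C, then induced with 1 uM final doxycycline for 16 hr. Viability was read as ATP by CellTiter-Glo luminescence after 30 min.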

[8] = biological target: Nuclear receptor ROR-gamma (Homo sapiens) (UniProt P51449); test: qHTS assay to identify small molecule antagonists of the retinoid-related orphan receptor gamma (ROR-gamma) signaling pathway (AID 1159521; active means well fitted curve in the direction sought with a large enough effect in the repeat runs; an effect the other way counts as inactive or inconclusive)
Procedure, shortened: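 CHO cells expressing RORγ under a TET-on promoter, luciferase under RORE control. Dox 1 uM final, 16 h; compounds added 2 h prior. Luminescence decrease measured.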

[9] = qHTS assay to identify small molecule agonists of the AP-1 signaling pathway - cell viability counter screen (AID 1159525); further: nearly all actives have a fitted effect of over 55% in size
Procedure, shortened: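 ME-180 AP-1-bla, 2500 cells/well, Opti-MEM + 0.5% dialyzed FBS; overnight 37 °C; cpd 15-pt titration, 5 h 37 °C; CellTiter-Glo 30 min RT; luminescence read; normalised to TOAB and DMSO controls.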

[10] = qHTS assay to identify small molecule agonists of the AP-1 signaling pathway (AID 1159526)

Measured: Potency

CCOP(=S)(OCC)SCCl
inactive: all assays above

NC1(c2ccccc2)CCCCC1
inactive: all assays above

COc1ccccc1OC
inactive: all assays above

OP(O)c1ccccc1
inactive: all assays above

C#CC(C)(C)O
inactive: all assays above

N[C@@H](Cc1ccc(Oc2cc(I)c(O)c(I)c2)c(I)c1)C(=O)O
inactive: all assays above

CCC1(c2ccccc2)CCC(=O)NC1=O (stereo not given)
inactive: all assays above

CC(C)(C)NC[C@H](O)c1ccc(O)cc1Cl
inactive: all assays above

CCOC(=O)COc1ccc(Cl)cc1Cl
inactive: all assays above

CCOP(=S)(OCC)Oc1ccc(Cl)cc1Cl
inactive: all assays above

O=C(O)C(F)(F)C(F)(F)C(F)(F)C(F)(F)C(F)(F)C(F)(F)F
inactive: all assays above

CCN[C@H](C)Cc1cccc(C(F)(F)F)c1
inactive: all assays above

CCCOC(=O)Cc1ccc(OCC(=O)N(CC)CC)c(OC)c1
inactive: all assays above
